In PubChem BioAssay:
Values without a mark were called inactive. Active and inactive are the calls of the source.

Experiment: growth modulation of vineyard yeast isolate – strain RM11-1a, OD600, basal, 24 h, primary screen (AID 1177);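 also: cultures grown under basal conditions with no added stressor; test concentration not given here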
Conditions: S. cerevisiae RM11-1a growth, OD600, 24 h; higher = more signal, called active from +8 up or from −8 down

Going from `[N-]=[N+]=NCc1ccccc1[C@@H]1OC(c2ccc(OCCCO)cc2)=N[C@]1(Cc1ccccc1N=[N+]=[N-])C(=O)NCc1ccccc1` to `[N-]=[N+]=NCc1ccccc1C[C@]1(C(=O)NCCN2CCOCC2)N=C(c2ccc(OCCCO)cc2)O[C@H]1c1ccccc1N=[N+]=[N-]`, the z-score falls from 1.27 to 0.145.

Going from `NCCCCCCNC(=O)[C@H]1C[C@H]2C(=O)NCC(=O)N2[C@H]1c1cccc(OCCO)c1` to `O=C(NCc1ccccc1)[C@]1(CCS(=O)(=O)c2ccccc2)N=C(c2ccc(OCCCO)cc2)O[C@@H]1c1ccccc1`, the z-score rises from -0.689 to 1.91.

First: CCCCCN1CC=CC23O[C@@H]4/C=C\CCC(C)OC(=O)C4[C@H]2C(=O)N(CCCCCO)[C@@H]3C1=O (some centres undefined)
Second: CCCC[C@H]1OB(O)C[C@H]2C1=C(C)C[C@H]1C(=O)N(Cc3ccccc3)C(=O)[C@H]12
The z-score of the first is lower: -1.01 for the first, -0.621 for the second.

Compared with `C=CC(=C)C1=CCO[C@@H]1[C@H]1CCCN1S(=O)(=O)c1ccccc1[N+](=O)[O-]`, `COc1ccc(NN2C(C(O)c3ccc(OC)c(OCc4ccccc4)c3)C=CC3C(=O)N(C4CCCCC4)C(=O)C32)cc1` (centres undefined) is lower in z-score: 0.223 for the first, -0.221 for the second.

Going from `COc1ccc(C(=O)Nc2cccc(CN3C(=O)[C@@]4(O[C@@H](CCn5cc(CCO)nn5)[C@H]([Si](C)(C)c5ccc(OC)cc5)[C@H]4C)c4ccccc43)c2)cc1` to `O=C1O[C@H](c2ccccc2)[C@H](c2ccccc2)N2[C@H]1[C@@H](C(=O)Nc1nc3ccccc3s1)[C@]1(C(=O)Nc3ccccc31)[C@H]2c1ccc(O)cc1`, the z-score falls from 3.1 to -0.393.

First: O=C/C=C/c1ccc2c(c1)OCO2
Second: CN(C)C(=O)[C@]1(CCC(=O)OC(C)(C)C)N=C(c2ccc(OCCCO)cc2)O[C@@H]1c1ccccc1N=[N+]=[N-]
The z-score of the first is lower: -1.87 for the first, 1.61 for the second.

Work on `Cc1ccc(S[C@]2(C(=O)NCC(C)C)CC(=O)N(Cc3ccccc3Cl)[C@@H]2c2ccc(CO)cc2)cc1` yielded a z-score of 0.343.

For `COCC(=C=CC[C@H](O)c1ccc(OCCO)cc1)C[C@H](O)c1cc(Cl)cc(Cl)c1O`, the z-score was -22.1 (active).
